Screens (PubChem)
proKLK7 act = activates the human kallikrein-7 zymogen; P49862; purified proKLK7, EDANS-DABCYL substrate fluorescence; 100% is mature enzyme control, 0% vehicle; activation, % at 7 µM; 0.9% of 370,000 active;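 active = activation above the mean of all tested compounds plus 3 SD, computed per campaign excluding outliers beyond control limits, cut at about 13% in these data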
PfG6PD inh = PfG6PD (Plasmodium falciparum) enzyme inhibition. PfGluPho enzyme, NADPH resazurin-diaphorase fluorescence. inhibition, % at 20 µM. 0.78% of 350,000 active;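 active = inhibition reaching at least a set limit at 20 µM in the primary screen, cut at about 59% in these data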;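 note: 0% = DMSO wells with substrate and 100% = DMSO wells lacking glucose-6-phosphate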
Neddylation inh = cullin neddylation inhibition. P61081+Q13564. TR-FRET cullin neddylation, biochemical. calls only at 25 µM. 0.58% of 360,000 active. AID 651699; in the data active = inhibition above about 36%
Target sequence (P61081 whole entry, looked up): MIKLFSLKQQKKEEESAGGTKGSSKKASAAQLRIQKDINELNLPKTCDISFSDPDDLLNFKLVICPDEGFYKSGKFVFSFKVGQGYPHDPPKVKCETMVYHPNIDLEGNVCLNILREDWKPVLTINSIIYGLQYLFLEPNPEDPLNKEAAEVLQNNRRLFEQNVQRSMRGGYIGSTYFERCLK
Target sequence (Q13564 whole entry, looked up): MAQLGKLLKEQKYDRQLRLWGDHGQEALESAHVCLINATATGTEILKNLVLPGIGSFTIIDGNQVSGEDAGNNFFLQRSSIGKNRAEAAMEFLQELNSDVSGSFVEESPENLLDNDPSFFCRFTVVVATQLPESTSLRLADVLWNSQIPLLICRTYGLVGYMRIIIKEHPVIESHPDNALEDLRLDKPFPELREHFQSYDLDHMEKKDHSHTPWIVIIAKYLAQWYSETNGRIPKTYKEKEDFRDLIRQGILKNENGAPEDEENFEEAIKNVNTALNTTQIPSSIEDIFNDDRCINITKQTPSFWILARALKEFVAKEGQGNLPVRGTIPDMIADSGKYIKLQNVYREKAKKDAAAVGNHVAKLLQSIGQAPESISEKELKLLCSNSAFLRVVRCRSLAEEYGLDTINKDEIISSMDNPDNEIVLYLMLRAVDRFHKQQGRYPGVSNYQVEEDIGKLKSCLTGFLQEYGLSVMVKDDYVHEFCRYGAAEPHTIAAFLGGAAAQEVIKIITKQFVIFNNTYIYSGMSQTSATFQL
FAS TE block = inhibitors of human fatty acid synthase thioesterase domain. P49327. recombinant FAS-TE, OMFH fluorogenic substrate, fluorescence endpoint. inhibition, % at 15 µM. 0.67% of 360,000 active. AID 602261;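 active = compounds whose normalised, plate-corrected inhibition of enzyme fluorescence in the single-dose primary screen is 50% or more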;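 note: 0% = DMSO with enzyme and 100% = substrate without enzyme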
PfGluPho conf = PfG6PD inhibition, single-dose confirmed; shares compounds with PfG6PD inh; recombinant PfGluPho, NADPH-diaphorase-resazurin fluorescence; inhibition, % at 20 µM; 34% of 2,400 active; AID 504753;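 active = inhibition of at least 50% at 20 µM in any single replicate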;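 note: 0% = DMSO with substrate and 100% = DMSO lacking glucose-6-phosphate substrate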
Diaph ctr 10uM = counter-screen for P. falciparum G6PD inhibitors: diaphorase inhibitors, oxidizers; shares compounds with PfG6PD inh; diaphorase-coupled resazurin reduction, fluorescence, NADPH 10 uM; inhibition, % at 20 µM; 39% of 820 active; AID 504862;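 active = average inhibition reaching 50% or more with the compound at 20 µM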;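 note: resorufin red fluorescence formed as diaphorase reduces resazurin using NADPH; 0% = DMSO with enzyme and 100% = DMSO without enzyme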
Diaphorase 30uM = inhibits diaphorase or oxidizes, flagging false PfG6PD hits; 29% of 820 active; shares compounds with PfG6PD inh; AID 504863; inhibition, % at 20 µM; Diaphorase/resazurin coupled assay, resorufin fluorescence, 30 uM NADPH;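 active = inhibition averaging 50% or more, tested at 20 µM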;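 note: 0% = DMSO with enzyme and 100% = DMSO wells lacking diaphorase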
FAS-TE inh conf = confirmation of human fatty acid synthase thioesterase inhibitors. shares compounds with FAS TE block. recombinant FAS-TE, OMFH fluorogenic substrate, fluorescence. inhibition, % at 15 µM. 45% of 2,300 active. AID 624325;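 active = compounds inhibiting the enzyme by at least 50% at 15 µM in any one of the replicates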;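 note: 0% = enzyme with DMSO only and 100% = wells lacking enzyme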
proKLK7 act conf = proKLK7 activation, confirmation | purified proKLK7, EDANS-DABCYL substrate fluorescence; scaled: vehicle 0, mature enzyme 100 | shares compounds with proKLK7 act | AID 686949 | activation, % at 7 µM | 68% of 3,200 active;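 active = activation, as change over the incubation, above the mean of all tested compounds plus 3 SD, cut at about 13% in these data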
EDANS-DABCYL int = fluorescence interference counter-screen for KLK7 activators | activation, % at 7 µM | shares compounds with proKLK7 act | AID 686952 | EDANS-DABCYL substrate fluorescence interference, no enzyme, 4 h; solvent 0%, active enzyme control 100% | 80% of 3,200 active;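 active = activation above the all-compound mean plus 3 SD, ignoring values outside control-based bounds, cut at about 4.8% in these data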;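 note: value is the 4 h activation minus the activation read at time zero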
Starred values were filed as active, the others as inactive; i = inactive; x = not tested or not shown. This is a sample that favours compounds with a hit; in the whole collection about 2.7% have one here.

SMILES	proKLK7 act	PfG6PD inh	Neddylation inh	FAS TE block	FAS-TE inh conf	others
CCCN1CCc2cc(O)cc3c2[C@H]1Cc1ccc(O)c(O)c1-3	-40	86*	x	-2	x	PfGluPho conf=77*;Diaph ctr 10uM=19;Diaphorase 30uM=30
Cc1[nH]c2ccccc2c1CCN	0	-1	i	-6	x
Cc1[nH]n(-c2ccccc2)c(=O)c1C(c1ccc([N+](=O)[O-])cc1)c1c(C)[nH]n(-c2ccccc2)c1=O	x	-15	i	85*	79*
O=C1NC(=O)C2(Cc3ccccc3N3CCCC32)C(=O)N1c1cccc(Cl)c1 (configuration not stated)	-1	-5	i	0	x
COc1ccc(-c2cc(=NCCCCCC(=O)O)c3cc(C)ccc3o2)cc1	105*	-4	i	-5	x	proKLK7 act conf=64*;EDANS-DABCYL int=72*
CCOC(=O)[C@]12Cc3cc(OC)ccc3[C@H]1N(C1CCCCC1)C(=O)c1ccccc12	0	x	i	77*	72*
CO[C@H]1[C@@H](OC)CC(OC2OC(CO)C(O)C(O)C2O)/C(=C\C#N)[C@@H]1O (some centres not stated)	0	-2	i	-9	x
O=C(c1cccn2c(=O)c3cc(Cl)ccc3nc12)N1CCC2(CC1)OCCO2	14*	-12	x	0	x	proKLK7 act conf=58*;EDANS-DABCYL int=73*
COC(=O)C1=C(c2c(C)noc2C)C[C@@H]2CC[C@H]1N2C(=O)NCc1ccc(C(F)(F)F)cc1	0	-10	i	-1	x
CCCCn1c(N)c(C(=O)NCCN2CCOCC2)c2nc3ccccc3nc21	-27	22	x	3	x
O=C1NCN(c2ccccc2)C12CCN(C(c1cccs1)c1nnnn1-c1ccc3c(c1)OCCO3)CC2 (configuration not stated)	0	x	i	62*	22
CCOC(=O)[C@]12Cc3cc4ccccc4cc3[C@H]1N(Cc1ccccc1)C(=O)c1cc(OC)ccc12	0	x	i	65*	20
CC(=O)O[C@H]1CCC2C3CC[C@H]4[C@@H](O)[C@H](O)CC[C@]4(C)C3CC[C@@]21C (some centres not stated)	0	-20	i	-2	x
CCOC(=O)[C@]12Cc3cc(Cl)ccc3[C@H]1N(CC(=O)OC)C(=O)c1ccccc12	x	x	i	55*	28
COc1ccc(-n2nnnc2C(c2cccc3ccccc23)N2CCC3(CC2)C(=O)NCN3c2ccccc2)cc1 (configuration not stated)	0	x	i	84*	16
CCOC(=O)[C@]12Cc3cc(Cl)ccc3[C@H]1N(C(C)C)C(=O)c1ccccc12	0	x	i	68*	11
CN(C)C1=NC(N(C)C)=NP(N(C)C)(N(C)C)=N1	1	-9	i	0	x
CN1CCc2cc(O)cc3c2[C@H]1Cc1ccc(O)c(O)c1-3	-43	86*	i	0	x	PfGluPho conf=83*;Diaph ctr 10uM=25;Diaphorase 30uM=6
Cn1c2ccccc2c2c(C(=O)N3CCC4(CC3)OCCO4)cn(C3CCCC3)c(=O)c21	0	7	i	-6	x
O=C1NCN(c2ccccc2)C12CCN(C(c1cccc3ccccc13)c1nnnn1-c1ccc3c(c1)OCCO3)CC2 (configuration not stated)	-1	x	i	88*	8
CCOC(=O)[C@]12Cc3cc(Cl)ccc3[C@H]1N(C1CCCCC1)C(=O)c1ccccc12	x	x	i	77*	71*
COc1cc2c(cc1O)C[C@H]1c3c(cc(O)c(OC)c3-2)CCN1C	-17	-3	x	-5	x
CN(C)C1C(=O)C(C(N)=O)=C(O)C2(O)C(=O)C3=C(O)c4c(O)cccc4C(C)(O)C3CC12 (configuration not stated)	x	-1	i	0	x
COc1ccc(CC2(CCc3ccncc3)C(=O)NC(=O)NC2=O)c(OC)c1	0	-9	i	-2	x
CCc1ccc2c(CN3CC=C(c4ccccc4)CC3)cc(=O)oc2c1	-1	2	i	-11	x
SMILES	proKLK7 act	PfG6PD inh	Neddylation inh	FAS TE block	FAS-TE inh conf	others
COCCNC(=O)c1c(N)n(Cc2ccco2)c2nc3ccccc3nc12	27*	60*	x	-7	x	PfGluPho conf=-2;proKLK7 act conf=-17;EDANS-DABCYL int=-65
CCCCC(C)C(OC(=O)CC(CC(=O)O)C(=O)O)C(CC(C)CC(O)CCCCC(O)CC(O)C(C)N)OC(=O)CC(CC(=O)O)C(=O)O (configuration not stated)	0	-10	i	-9	x
Cc1cccc(NP2(=O)NCCCN2)c1	0	-7	i	-5	x
COc1ccc2nc(-c3ccc(CN4CCC(n5c(=O)[nH]c6cc(Cl)ccc65)CC4)cc3)c(-c3ccccc3)nc2c1	-13	x	x	x	x
Fc1cccc(-c2ccc3c(c2)CN(C(=S)NCCc2ccccc2)Cc2cnnn2-3)c1	-1	x	i	40	x
Cc1cc(=O)oc2cc(OCC(=O)N3CCN(C(C)c4ccccc4)CC3)c(Cl)cc12 (configuration not stated)	38*	22	x	60*	67*	proKLK7 act conf=63*;EDANS-DABCYL int=75*
N#C[C@H](O[C@@H]1O[C@H](CO[C@@H]2O[C@H](CO)[C@@H](O)[C@H](O)[C@H]2O)[C@@H](O)[C@H](O)[C@H]1O)c1ccccc1	0	-12	i	-8	x
CCOC(=O)[C@]12Cc3cc4ccccc4cc3[C@H]1N(Cc1ccccc1)C(=O)c1ccccc12	0	x	i	61*	13
CCOC(=O)[C@]12Cc3cc(OC)ccc3[C@H]1N(C)C(=O)c1ccccc12	0	x	i	-6	x
c1ccc(Nc2ccc3ccccc3c2)cc1	-11	38	x	33	x
O=C1NCN(c2ccccc2)C12CCN(C(c1cc3ccccc3o1)c1nnnn1-c1ccc3c(c1)OCCO3)CC2 (configuration not stated)	0	x	i	74*	21
O=C1c2ccccc2-n2nncc2C2c3cc(Br)ccc3CCN12 (configuration not stated)	0	x	i	-2	x
O=C1NC(=S)NC(=O)C1=Cc1ccc(Br)s1	0	65*	i	0	x	PfGluPho conf=84*;Diaph ctr 10uM=-24;Diaphorase 30uM=-16
CC(C)Nc1ccc(Nc2ccccc2)cc1	1	106*	i	0	x	PfGluPho conf=52*;Diaph ctr 10uM=-1;Diaphorase 30uM=8
Cc1ccc2nc(-c3ccc(CN4CCC(n5c(=O)[nH]c6cc(Cl)ccc65)CC4)cc3)c(-c3ccccc3)nc2c1	-12	x	x	x	x
